Pf growth 48h: Primary qHTS for delayed death inhibitors of the malarial parasite plastid, 48 hour incubation; P. falciparum luciferase growth in erythrocytes, 48 h; Potency, µM (titrated, usually from 28.7 µM), for the others: at the highest dose activity change, negative = inhibition, hits mostly inhibitors; 310,000 compounds, 5.9% hits; AID 504832, 2011; note: potency is the fitted concentration of half-maximal effect; % is set by controls: 0 for no effect and ±100 for the full control effect
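Erythrocytes infected with P. falciparum carrying an integrated firefly luciferase reporter (2% hematocrit, 0.1% parasitemia final) were exposed to compounds in RPMI 1640 with 0.5% Albumax at 37 C, 5% CO2. Growth inhibition was scored as reduced luminescence.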
Sm TGR block: qHTS Assay for the Inhibitors of Schistosoma Mansoni Peroxiredoxins. Schistosoma mansoni thioredoxin glutathione reductase (TGR), Q962Y6. purified TGR, DTNB reduction, TNB absorbance 405 nm. Potency, µM (doses to about 114 µM), for the others: top-dose activity change, negative = inhibition, actives largely listed as inhibitors. 360,000 compounds, 3% hits; note: potency is the fitted concentration of half-maximal effect; % is set by controls: 0 for no effect and ±100 for the full control effect; nearly all actives have a fitted effect of over 60% in size
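TGR 20 nM + NADPH 100 uM (dispensed conc.), cpd preinc 15 min RT; start with NADPH (500 uM addition) then DTNB (15 mM addition). Kinetic TNB absorbance, 405 nm filter. Four-parameter Hill fit across titration.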
Pf growth 96h: Primary qHTS for delayed death inhibitors of the malarial parasite plastid, 96 hour incubation; P. falciparum luciferase reporter growth, 96 h; 320,000 compounds, 6.9% hits; AID 504834, 2011; Potency, µM (highest dose often 28.7 µM), inactives show at the highest dose activity change, negative = inhibition, usual class: inhibitors; note: potency is the fitted concentration of half-maximal effect; % is set by controls: 0 for no effect and ±100 for the full control effect
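Two-generation exposure (96 h) targets delayed-death phenotype. Reporter parasites carrying integrated firefly luciferase, in red cells at 2% hematocrit and 0.05% parasitemia final, kept at 37 C, 5% CO2; luminescence loss indicates inhibition.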
HCMV antiviral: qHTS Assay for inhibitors of the human cytomegalovirus (HCMV); HFF cells, HCMV-luciferase reporter, 72 h; stronger effect = lower value; activity change, negative = inhibition, % at 57.5 µM; 410,000 compounds, 4.5% hits; AID 1259415, 2018; in the data active = activity change below about -60%; inconclusive = no clear call, values can overlap the other calls; inactive = above about -39%; note: % is set by controls: 0 for no effect and ±100 for the full control effect
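After 16 h attachment at 37C, HFF cells received test compound and HCMV-luciferase (1 PFU/cell); reporter luminescence read 72 h later, data normalized against buffer-only and known inhibitor Salinomycin.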
SARS PLpro yeast: qHTS of Yeast-based Assay for SARS-CoV PLP; S. cerevisiae expressing SARS-CoV PLpro, growth rescue; Potency, µM (titrated, usually from 32.9 µM), for inactives: at the top dose activity, positive = growth rescue, hits mostly activators; 330,000 compounds, 0.19% hits; calls by dose curve; note: potency is the fitted concentration of half-maximal effect; 0% is about no effect; nearly all actives have a fitted effect of over 55% in size
HCV inhibitor: qHTS Assay for Inhibitors of Hepatitis C Virus (HCV); Huh7.5.1 HCVcc-Cre infection, luciferase reporter, 44 h; Potency, µM (doses to about 41.8 µM), for the others: top-dose activity change, negative = inhibition, most hits filed as inhibitors; 340,000 compounds, 3.4% hits; AID 651820, 2012; note: potency is the fitted concentration of half-maximal effect; % is set by controls: 0 for no effect and ±100 for the full control effect
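Seed cells (1,000/well) for 4 h; treat with compound and infect with HCVcc-Cre, moi about 0.5. Incubate 44 h, then detect luciferase activity.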
Numbers without * were called inactive; u = inconclusive; x = not tested or not shown; [ ] = another dose, or the depositor's remark. Only some compounds are listed: those with a hit (about 15% of all), similar ones and a draw of the others. Unless noted, calls come from the whole dose curve; as a rule, active = well fitted curve in the direction sought with a large enough effect; inconclusive = small, poorly fitted or top-dose-only effect, or another doubt; inactive = no such curve, though single readings can be large; an effect the other way counts as inactive or inconclusive.

SMILES | Pf growth 48h | Sm TGR block | Pf growth 96h | HCMV antiviral | SARS PLpro yeast | HCV inhibitor
CC(C)N(C)c1ncnc2c1ncn2[C@H]1CN(Cc2ccc(F)cc2)C[C@@H](CO)O1 | x | x | x | 1 | x | x
CCN(Cc1cccc(F)c1)C(=O)c1ccc2ccccc2n1 | 18% | 0% | 6% | 6 | -1% | 5%
O=[N+]([O-])c1cccc(C=NNc2ccccc2)c1 | x | x | x | 28 | x | u
O/N=C\c1ccc2noc(-c3ccc(Cl)cc3)c2c1 | 24% | 0% | 114% | -38 | 1% | 6%
CC(=O)Nc1cc(NC(C)=O)cc(C(=O)N2CCCC3CCCCC32)c1 (stereo not given) | 31% | -3% | -10% | 56 | 2% | 12%
CCc1ccc2c(c1)C(=O)CCC2 | x | x | x | -19 | x | 22%
O=c1nc2ccccn2c2ccc(S(=O)(=O)N3CCCCC3)cc12 | 5.9µM* | -12% | 6.6µM* | -8 | 1% | 10%
COc1ccc(C(=O)[C@H]2[C@H]3C(=O)N(c4ccc(C)cc4)C(=O)[C@H]3C3C=CC=NN32)cc1 (stereo not given in full) | -81% | 40µM* | 184% | u | 2% | 9%
Cc1nc(CCNC(=O)C2CCC(=O)N(CCc3cccc(F)c3)C2)sc1C (stereo not given) | 9% | -4% | 15µM* | -6 | 0% | -1%
Cc1ccc(-n2c(SCC(=O)NCC3CCCO3)nnc2-c2ccoc2C)cc1 (stereo not given) | x | -17% | x | -34 | 3% | 3%
CC(C)=N/N=C(/c1ccc([N+](=O)[O-])cc1)C12CN3CN(CN(C3)C1)C2 | 0% | -6% | 13µM* | -39 | -4% | 5%
Cc1ccc(C2c3[nH]c4ccccc4c3C[C@H]3C(=O)N(c4ccccc4C(=O)N4CCC[C@@H]4C(=O)O)C(=O)N23)cc1 (stereo not given in full) | u | 6% | u | -15 | 2% | 3%
COc1ccc(Cc2[nH]n3c(=O)cc(C(C)C)nc3c2-c2ccccc2)cc1 | u | x | 104% | -73* | 1% | u
CC1(c2nnnn2Cc2ccccc2)CCC(=O)N1c1ccc(N2CCOCC2)cc1 (stereo not given) | x | x | x | -12 | x | x
COc1ccc(N(CC(O)Cn2c3ccccc3c3ccccc32)S(=O)(=O)c2ccccc2)cc1 (stereo not given) | u | 1% | 10µM* | -78* | 2% | u
CCOC(=O)C1CCCN(C(=O)c2ccc3c(c2)NC(=O)C(N2CCOCC2)S3)C1 (stereo not given) | 8.3µM* | -4% | u | 4 | -5% | u
COc1ccccc1N=c1oc2cc(O)ccc2cc1C(N)=O | 82% | 0% | 21% | -36 | -33% | 5%
O=C(CSc1nnc2ccccn12)NNC(=O)c1ccc(Br)cc1 | 0% | 9% | u | -14 | 0% | 16%
CCOC(=O)CN(c1ccccn1)S(=O)(=O)c1ccccc1 | -1% | 3% | 43% | 54 | 3% | -8%
COC(=O)c1[nH]nc(C(=O)OC(C)(C)C)c1-c1ccccc1 | -17% | 22µM* | -17% | 0 | 3% | -2%
C/C(=N/O)c1ccccn1 | u | 56% | 0% | 20 | -5% | 20%
Cc1c(C(=O)N2CCOCC2)oc2ccc(Br)cc12 | -7% | 8% | 14% | -5 | 3% | -18%
CCn1cc(S(=O)(=O)NCc2ccc3c(c2)OCO3)cn1 | 22% | u | 12µM* | 41 | -6% | 16%
CC(C)C(c1nnnn1Cc1ccc(F)cc1)N1CCN(C(=O)c2ccco2)CC1 (stereo not given) | u | -19% | 13µM* | -1 | 9% | 9%
COc1ccc(NC(=O)C[C@H]2C(=O)N(c3ccc(OC)cc3)C[C@@H]2C)cc1 | x | x | x | 3 | x | x
SMILES | Pf growth 48h | Sm TGR block | Pf growth 96h | HCMV antiviral | SARS PLpro yeast | HCV inhibitor
Cc1noc(C)c1CSc1nnc(-c2cccnc2)n1C1CCCCC1C (stereo not given) | 7% | 9% | -19% | 46 | -2% | 7%
CN(C)CCNc1oc(COc2ccc(Cl)cc2)nc1C#N | -6% | 28µM* | 315% | -21 | 0% | u
CC(=O)N(C)c1ccc(NC(=O)N2CCOCC2)cc1 | 9% | -18% | -30% | 66 | 2% | -4%
CCN(CC)C(=O)CSc1ncnc2c1nnn2-c1ccc(F)cc1 | 2% | 4% | 11% | -33 | 4% | -1%
Cc1ccc(NS(=O)(=O)c2ccc(C(=O)N3CC(C)OC(C)C3)cc2)cc1 (stereo not given) | u | 3% | 13µM* | -21 | 4% | -16%
COc1ccc(/C=C/c2onc(C)c2S(=O)(=O)N2CCC(C(=O)N3CCCCCC3)CC2)cc1 | 4.1µM* | -10% | u | -69* | 6% | u
CCN(CC)CCOCCOC(=O)C(CC)(CC)c1ccccc1 (tested in a mixture with another compound) | 19µM* | x | 6.7µM* | x | x | x
O=C(COc1ccc(C(=O)c2ccccc2)cc1)NC1CCCCCC1 | u | 8% | u | u | -1% | 11µM*
COc1ccc(NC(=O)CC2C(=O)N(Cc3ccccc3)C(=S)N2CCN2CCOCC2)cc1 (stereo not given) | u | 4% | u | u | 2% | 13%
CCc1nccn1CCC(=O)N1CCc2c([nH]c3ccccc23)C1CC(C)C (stereo not given) | u | -2% | u | 0 | 2% | -11%
COc1ccc(-c2cc(-c3ccccc3)nc(SCC(=O)CC(=O)OC(C)C)c2C#N)cc1 | x | -15% | x | -22 | x | x
CCC(=O)N1CCN(c2ccc(NC(=O)COc3ccc(C)cc3C)cc2)CC1 | u | -8% | -19% | -14 | -33% | u
COc1ccc(Cl)cc1NC(=O)NCC1CCN(Cc2cc(C)ccc2C)CC1 | 1%[0.00184 µM] | 8% | u | -16 | 1% | u
CC(=O)NCc1nc2ccccc2n1Cc1ccccc1F | 35% | 0% | 2.1µM* | -38 | -7% | 13%
CCOc1ccc(C(=O)NC(=S)Nc2cccnc2)cc1[N+](=O)[O-] | -49% | u | u | -19 | 1% | u
COc1ccc(NC(=O)/C=C/c2cc(OC)c(OC)c(OC)c2)cn1 | 3% | 45µM* | 18% | -32 | 0% | -1%

Bioassay records (PubChem)
